{"source": "PubChem BioAssay AID1851", "about": "(National Center for Advancing Translational Sciences (NCATS), 2009)", "note": "In all, about 16,000 compounds went through this assay and about 5,700 (36%) were called active. Inconclusive results (about 24%) are left out. The call rests on the fitted dose curve; in most records, active means well fitted curve in the direction sought with a large enough effect; inconclusive means small, poorly fitted or top-dose-only effect, or effect the other way; inactive means no such curve, though single readings can be large or run the other way. This is one part of the list. On the % scale 0 is the no-effect control and ±100 the full control effect.", "data": [{"molecular_target": "Cytochrome P450 1A2 (Homo sapiens) (UniProt P05177)", "sequence (P05177 whole entry, looked up)": "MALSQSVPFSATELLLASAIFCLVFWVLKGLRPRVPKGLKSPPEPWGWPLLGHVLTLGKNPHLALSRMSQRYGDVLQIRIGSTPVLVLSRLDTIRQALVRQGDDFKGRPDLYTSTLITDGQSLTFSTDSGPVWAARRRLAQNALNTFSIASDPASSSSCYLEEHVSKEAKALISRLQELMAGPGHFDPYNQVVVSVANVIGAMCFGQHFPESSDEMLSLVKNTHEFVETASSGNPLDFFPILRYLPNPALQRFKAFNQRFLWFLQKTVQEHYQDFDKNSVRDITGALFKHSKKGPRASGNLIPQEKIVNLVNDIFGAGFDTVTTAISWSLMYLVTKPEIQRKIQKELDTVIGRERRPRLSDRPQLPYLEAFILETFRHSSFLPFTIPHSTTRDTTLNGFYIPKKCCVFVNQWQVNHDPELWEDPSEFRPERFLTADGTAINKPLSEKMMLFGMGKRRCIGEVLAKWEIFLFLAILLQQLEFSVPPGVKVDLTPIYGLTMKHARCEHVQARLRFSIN", "assay": "Cytochrome panel assay with activity outcomes", "details": "recombinant CYP, pro-luciferin dealkylation, luminescence, p450-cyp1a2; series mostly up to 57.1 µM; activity, negative = inhibition: at the top concentration", "values": [{"smiles": "Cc1csc(NC(=O)Cc2c[nH]c3ccccc23)n1", "AC50": "11.2 µM (active)"}, {"smiles": "COc1cccc(Nc2ncc3nc(C)c(=O)n(C4CC4)c3n2)c1", "AC50": "1.26 µM (active)"}, {"smiles": "CC(C)CC(c1nnnn1C(C)C)N1CCN(c2ccccc2)CC1", "note": "(centres undefined)", "activity, negative = inhibition": "-13.3% (inactive)"}, {"smiles": "CCOc1c2ccc(C(=O)NCCCCc3ccccc3)cc2nn1C", "AC50": "2.51 µM (active)"}, {"smiles": "N[C@@H](C(=O)O)[C@H](CC(=O)O)c1ccc(Cl)cc1", "activity, negative = inhibition": "-8.76% (inactive)"}, {"smiles": "COc1ccc(Nc2ncc(C(=O)N3CCN(c4ccc(F)cc4)CC3)c3ccccc23)cc1", "activity, negative = inhibition": "-21.6% (inactive)"}, {"smiles": "CC(=O)Nc1ccc(NC2=Nc3ccccc3N3C2=Nc2c(c(C)nn2-c2ccccc2)C3c2ccccc2)cc1", "note": "(centres undefined)", "activity, negative = inhibition": "4.37% (inactive)"}, {"smiles": "O=C(O)CCC(=O)N1CCN(c2ccccn2)CC1", "activity, negative = inhibition": "15.9% (inactive)"}, {"smiles": "Nc1nc(SCC(=O)Nc2ccccc2Sc2ccc(Cl)cc2)n[nH]1", "activity, negative = inhibition": "9.65% (inactive)"}, {"smiles": "COc1ccccc1CNC(=O)C1CC(=O)N(C2CCCC2)C1", "note": "(centres undefined)", "activity, negative = inhibition": "-19.2% (inactive)"}, {"smiles": "COc1cccc2cc3c(=O)oc4ccccc4c3nc12", "AC50": "0.0891 µM (active)"}, {"smiles": "O=C(Nc1ccccc1N1CCOCC1)c1ccc([N+](=O)[O-])cc1", "activity, negative = inhibition": "-29.5% (inactive)"}, {"smiles": "CC(=O)OCC(=O)[C@@]1(O)CC[C@@H]2[C@H]3CCC4=CC(=O)C=C[C@]4(C)[C@]3(F)[C@@H](O)C[C@@]21C", "activity, negative = inhibition": "-3.35% [at 25.6 µM] (inactive)"}, {"smiles": "Cc1ccc(NC(=O)/C(=C\\c2cccnc2)NC(=O)c2ccco2)cc1", "activity, negative = inhibition": "-29.4% (inactive)"}, {"smiles": "C/C(CCN1CCCCc2nc(C)c(C)cc21)=N\\O[C@@H](C)c1cc(-c2c(C)cc(C)cc2C)no1", "activity, negative = inhibition": "2.23% [at 11.4 µM] (inactive)"}, {"smiles": "Cc1nn(-c2ccccc2)c(Cl)c1/C=N/NC(=O)c1ccco1", "AC50": "7.08 µM (active)"}, {"smiles": "O=c1c2ccccc2nc2n1C(CSc1ccc(F)cc1)CN2", "note": "(centres undefined)", "activity, negative = inhibition": "3.12% (inactive)"}, {"smiles": "CS(=O)(=O)Nc1cccc(-c2ccc3ncnc(Nc4ccc(F)cc4)c3c2)c1", "AC50": "0.794 µM (active)"}, {"smiles": "CN(C)Cc1ccccc1-c1cc(NCc2ccccc2)ncn1", "activity, negative = inhibition": "-21% (inactive)"}, {"smiles": "CCn1c(Cc2ccccc2)nnc1SCC(=O)NC(C)(C)C", "activity, negative = inhibition": "-26.9% (inactive)"}, {"smiles": "COc1ccc(C(=O)N2CCC[C@@]3(CCN(Cc4cc(C(F)(F)F)cc(C(F)(F)F)c4)C3)C2)cc1", "activity, negative = inhibition": "2.06% (inactive)"}, {"smiles": "CCN(CC)c1nc2ccccc2[nH]1", "AC50": "15.8 µM (active)"}, {"smiles": "Cc1ccccc1-c1ccc2ncnc(N3CCN(C)CC3)c2c1", "AC50": "3.16 µM (active)"}, {"smiles": "C[C@@]1(C(NC(=O)Cc2ccc(C(F)(F)F)cc2)c2ccc(-c3ccccc3)cc2)C[C@H]1C1CCCCC1", "note": "(some centres undefined)", "activity, negative = inhibition": "11% (inactive)"}, {"smiles": "COc1ccc(O[C@H]2C=C[C@@H](c3ccccc3)O[C@@H]2CO/N=C(\\C)CCN2CCc3nc(-c4ccccc4)c(-c4ccccc4)cc3C2)cc1", "activity, negative = inhibition": "-6.98% [at 11.4 µM] (inactive)"}, {"smiles": "CCOc1ccc(/C=C/C(=O)Nc2ccc(OC)cc2[N+](=O)[O-])cc1", "activity, negative = inhibition": "-27.7% (inactive)"}, {"smiles": "COc1cccc(N2CCN(C(=S)Nc3cccc(C)c3)CC2)c1", "activity, negative = inhibition": "-14.1% (inactive)"}, {"smiles": "CC1CCCN(CCCNC(=O)C2CC(=O)N(c3ccc(F)c(Cl)c3)C2)C1", "note": "(centres undefined)", "activity, negative = inhibition": "-12.8% (inactive)"}, {"smiles": "Cc1cccc(NC(=O)CC2Nc3cccc4cccc(c34)NC2=O)c1", "note": "(centres undefined)", "AC50": "5.01 µM (active)"}, {"smiles": "O=C(Nc1ccccn1)c1ccco1", "AC50": "11.2 µM (active)"}, {"smiles": "N#CC(c1ccc(Cl)cc1)(c1ncc(C(F)(F)F)cc1Cl)N1CCOCC1", "note": "(centres undefined)", "activity, negative = inhibition": "-17.8% (inactive)"}, {"smiles": "CCN(CC)N=Nc1[nH]nc2nc(C)cc(C)c12", "AC50": "2.51 µM (active)"}, {"smiles": "Cc1ccccc1OCCCn1c(=O)sc2ccccc21", "AC50": "3.16 µM (active)"}, {"smiles": "CC(C)(C)C(=O)N1CCC(O)(CS(=O)(=O)Cc2ccc(Cl)cc2)CC1", "activity, negative = inhibition": "3.39% (inactive)"}, {"smiles": "COc1ccc2[nH]c3c(NCCCN4CCCC4=O)ncnc3c2c1", "AC50": "11.2 µM (active)"}, {"smiles": "COc1cccc(/C=c2/s/c(=C(\\C#N)C(=O)N3CCOCC3)n(-c3ccccc3)c2=O)c1", "activity, negative = inhibition": "-3.78% (inactive)"}, {"smiles": "O=C(O)c1ccc(NS(=O)(=O)Cc2ccccc2)cc1", "activity, negative = inhibition": "-12.1% [at 11.4 µM] (inactive)"}, {"smiles": "COc1ccccc1CN1C(=O)c2ccncc2C1=O", "AC50": "14.1 µM (active)"}, {"smiles": "O=C(O)c1cccnc1Nc1cccc(C(F)(F)F)c1", "AC50": "5.01 µM (active)"}, {"smiles": "O=C(O)C(Cc1cccs1)C(=O)O", "activity, negative = inhibition": "-2.09% [at 2.29 µM] (inactive)"}, {"smiles": "O=C(O)c1cc(=O)c2c(OCC(O)COc3cccc4oc(C(=O)O)cc(=O)c34)cccc2o1", "activity, negative = inhibition": "3.24% [at 25.6 µM] (inactive)"}, {"smiles": "Cc1ccc(CS(=O)(=O)Cc2ccc(C(=O)NCC3CCCO3)o2)cc1", "note": "(centres undefined)", "activity, negative = inhibition": "-7.21% (inactive)"}, {"smiles": "CCC1=NN(C(=O)CCc2ccccc2)C(O)(C(F)(F)F)C1", "note": "(centres undefined)", "AC50": "11.2 µM (active)"}, {"smiles": "O=C(NCC1CCCO1)C(c1cccnc1)N(C(=O)Cc1cccs1)c1ccccc1", "note": "(centres undefined)", "AC50": "12.6 µM (active)"}, {"smiles": "COC(=O)N1CCC2(CC1)CN(C(=O)Nc1ccc(OC)cc1)C2", "activity, negative = inhibition": "-0.895% (inactive)"}, {"smiles": "Cc1cnn(-c2cc(N/N=C/c3ccccc3F)ncn2)c1", "AC50": "0.562 µM (active)"}, {"smiles": "Cc1cc([N+](=O)[O-])c(C)c(Br)c1C", "AC50": "1 µM (active)"}, {"smiles": "CC(C)N=C(Nc1ccc(Cl)cc1)c1cccnc1", "activity, negative = inhibition": "-17.4% (inactive)"}, {"smiles": "Cc1nn(Cc2ccccc2Cl)c(C)c1NC(=O)CCCn1nc(C)c([N+](=O)[O-])c1C", "activity, negative = inhibition": "17.7% (inactive)"}, {"smiles": "Cn1c2c(c(=O)n(C)c1=O)[C@@H]1c3c(ccc4ccccc34)OC[C@@H]1CO2", "activity, negative = inhibition": "-2.25% (inactive)"}, {"smiles": "CC(=O)Nc1ccc(OCC(O)Cn2cnc3ccccc32)cc1", "note": "(centres undefined)", "activity, negative = inhibition": "-3.03% (inactive)"}, {"smiles": "CCCC(=O)N1CCN(c2ccc(NC(=O)c3sc4ccccc4c3Cl)cc2)CC1", "activity, negative = inhibition": "9.92% (inactive)"}, {"smiles": "Cc1cccn2c(/C=N/OCc3ccc(F)cc3)c(-c3ccc(Cl)cc3)nc12", "AC50": "2 µM (active)"}, {"smiles": "COc1nc(Oc2ccc(/C=N/O)cc2)nc(N(C)C)n1", "AC50": "0.447 µM (active)"}, {"smiles": "Brc1ccc2cccnc2c1", "AC50": "2.51 µM (active)"}, {"smiles": "COc1ccc2[nH]cc(CCNc3cc(-c4ccccc4C)ncn3)c2c1", "AC50": "1 µM (active)"}, {"smiles": "Cn1nc(C(F)(F)F)c(/C=N/OC(=O)c2ccccc2Cl)c1SCc1ccc(Cl)cc1", "AC50": "2.82 µM (active)"}, {"smiles": "CC(C)c1ccc(O)c(NC(=O)c2ncn[nH]2)c1", "AC50": "15.8 µM (active)"}, {"smiles": "CCN1CCN(C(=O)CCc2nc3ccccc3c(=O)[nH]2)CC1", "activity, negative = inhibition": "-11.1% (inactive)"}, {"smiles": "CC(=O)Nc1ccc(S(=O)(=O)NCC2CCC(C(=O)NCCC(C)C)CC2)cc1", "note": "(centres undefined)", "activity, negative = inhibition": "-20.7% (inactive)"}, {"smiles": "CC(C)=CCC/C(C)=C/CO/N=C1/C[C@@H](O)[C@@H](O)[C@@H]2[C@H]3C(=O)N(c4ccc(F)cc4F)C(=O)[C@@H]3CC[C@@H]12", "activity, negative = inhibition": "8.54% [at 11.4 µM] (inactive)"}, {"smiles": "CCOc1ccc(N2C(=O)/C(=C/c3cccs3)N(CC(=O)OC)C2=S)cc1", "activity, negative = inhibition": "-12.2% (inactive)"}, {"smiles": "C[Si](C)(c1ccc(C(=O)O)cc1)c1ccc(C(=O)O)cc1", "activity, negative = inhibition": "-13% [at 11.4 µM] (inactive)"}, {"smiles": "Cc1ccc(NC(=O)CCC(=O)NNC(=O)c2ccco2)cc1C", "activity, negative = inhibition": "-17.2% (inactive)"}]}]}
